# Bioassay records from PubChem BioAssay.
# DT40 TDP1 no CPT: qHTS for Inhibitors of human tyrosyl-DNA phosphodiesterase 1 (TDP1): qHTS in cells in absence of CPT; DT40 Tdp1-/- hTDP1 cells, no CPT, ATP luminescence, 48 h; Potency, µM (top dose mostly 46.2 µM), for inactives: at the top dose activity change, negative = growth inhibition, actives largely listed as inhibitors; 420,000 tested, 15% active; AID 686978, 2013; also: nearly all actives have a fitted effect of over 55% in size
#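 Growth kinetics read by CellTiter-Glo luminescence after ≥48 hr at 37 °C. Cells: DT40 Tdp1-/- stably carrying human TDP1, 400 per well, compound exposure in the absence of CPT (DMSO vehicle).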
# RORg inh: ROR gamma (mouse) transcription inhibition; P51450; Drosophila S2 Gal4-RORgamma UAS-luciferase reporter, 20 h; 310,000 tested, 5.4% active; Potency, µM (highest dose often 53.6 µM), inactives show at the highest dose activity change, negative = inhibition, usual class: inhibitors; also: nearly all actives have a fitted effect of over 60% in size
#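 Drosophila Schneider cells stably carrying a metallothionein-driven Gal4 DBD–ROR gamma fusion and a UAS-Photinus luciferase reporter were exposed to compound for 1 hr, then induced with copper sulfate (700 uM final) for 20 hr at ambient temperature before luminescence reading.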
# VP16 counter: counter-screen for ROR gamma inhibitors: Gal4-VP16 reporter; Drosophila S2 Gal4-VP16 UAS-luciferase, luminescence, 20 h; 310,000 tested, 3.5% active; Potency, µM (highest dose often 53.6 µM), without a hit: at the top dose activity, negative = inhibition, most hits filed as inhibitors; AID 2546;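 also: Gal4-VP16 expression switched on by copper sulfate through the metallothionein promoter; nearly all actives have a fitted effect of over 50% in size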
# TDP1 block: TDP1 (human) enzyme inhibition | Q9NUW8 | recombinant TDP1, AlphaScreen DNA substrate cleavage | Potency, µM (series often up to 130 µM), for inactives: at the top dose activity change, negative = inhibition, hits mostly inhibitors | 350,000 tested, 0.28% active; also: nearly all actives have a fitted effect of over 40% in size
# Target sequence (Q9NUW8 whole entry, looked up): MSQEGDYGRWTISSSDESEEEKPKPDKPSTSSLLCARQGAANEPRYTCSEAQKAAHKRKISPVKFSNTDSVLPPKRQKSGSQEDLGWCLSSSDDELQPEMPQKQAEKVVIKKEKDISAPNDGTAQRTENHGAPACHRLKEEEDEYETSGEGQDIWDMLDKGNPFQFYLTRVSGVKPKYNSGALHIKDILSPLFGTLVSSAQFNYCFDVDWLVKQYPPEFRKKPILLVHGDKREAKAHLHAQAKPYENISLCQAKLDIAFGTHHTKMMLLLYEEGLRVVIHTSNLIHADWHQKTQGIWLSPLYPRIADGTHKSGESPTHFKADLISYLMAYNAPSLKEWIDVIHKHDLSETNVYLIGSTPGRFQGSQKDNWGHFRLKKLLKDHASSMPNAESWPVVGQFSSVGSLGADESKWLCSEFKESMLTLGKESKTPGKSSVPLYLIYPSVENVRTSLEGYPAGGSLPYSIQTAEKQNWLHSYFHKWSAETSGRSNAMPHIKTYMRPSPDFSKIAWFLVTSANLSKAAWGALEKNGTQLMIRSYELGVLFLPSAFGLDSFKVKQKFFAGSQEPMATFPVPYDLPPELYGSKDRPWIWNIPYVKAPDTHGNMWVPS
#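 Compounds were preincubated with Tdp1 (1 nM final) for 15 min at room temperature before substrate (15 nM final) started a 5 min reaction; beads (10 ug/ml final) were then added for 10 min before AlphaScreen detection.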
# DT40 TDP1 CPT: DT40-hTDP1 cell growth loss with CPT. chicken DT40 Tdp1-/-;hTDP1 cells + 20 nM CPT, ATP luminescence, 48 h. Potency, µM (highest dose often 46.2 µM), for the others: at the highest dose activity change, negative = growth inhibition, usual class: inhibitors. 420,000 tested, 12% active; also: nearly all actives have a fitted effect of over 55% in size
#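 Cell growth measured by CellTiter-Glo luminescence after a minimum 48 h, 37 C compound exposure with 20 nM CPT in Tdp1-knockout DT40 cells stably expressing hTDP1, seeded 400/well; qHTS titration format.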
# The depositor's hits bear a star; ? = inconclusive; nt = not tested or not shown; [ ] = another dose, or the depositor's remark. Only some compounds are listed: those with a hit (about 19% of all), similar ones and a draw of the others. Calls follow the shape of the dose curve; as a rule, active = well fitted curve in the direction sought with a large enough effect; inconclusive = small, poorly fitted or top-dose-only effect, or another doubt; inactive = no such curve, though single readings can be large; an effect the other way counts as inactive or inconclusive. % is scaled to controls: 0 for no effect and ±100 for the full control effect; potency is read from the fitted curve at half-maximal effect.
SMILES,DT40 TDP1 no CPT,RORg inh,VP16 counter,TDP1 block,DT40 TDP1 CPT
COn1c(-c2ccc(Cl)cc2)nc2ccc(Cl)cc21,-18%,-18%,26%,3%,-18%
CC(NC(=O)OC(C)(C)C)C(=O)Oc1cc2oc(=O)cc(-c3ccccc3)c2cc1Cl (configuration not stated),?,39%,0%[0.365 µM],3%,?
CC(C)(O)C#Cc1cccc(-c2nc(C(=O)NCCCN3CCOCC3)cc3c2[C@H](CCO)N(S(=O)C(C)(C)C)C3)c1 (some centres not stated),-5%,nt,nt,nt,-13%
Cc1ccc(-n2c(SCc3cn4ccsc4n3)nc3ccccc3c2=O)cc1,21µM*,-38%,8%,10%,?
CCC(C)n1ncn(-c2ccc(N3CCN(c4ccc(OCC5COC(Cn6cncn6)(c6ccc(Cl)cc6Cl)O5)cc4)CC3)cc2)c1=O (configuration not stated),2.3µM*,-20%,-4%,8%,2.6µM*
CCCN(CCC)S(=O)(=O)c1ccc2c(c1)CCCN2C(C)=O,?,-1%,-15%,4%,-19%
Cc1ccc(OCc2nnc(SCC(=O)Nc3cccc4ccccc34)n2-c2ccccc2)cc1,?,0%,-15%,-1%,?
CCN1CCc2c(C#N)c(N3CCCCC3)nc(NCc3ccccc3)c2C1,16µM*,?,9%,7%,21µM*
CCOC(=O)c1c(C)c(C(=O)NCCc2ccc(OC)cc2)c(C)n1C,-16%,nt,nt,-3%,12%
Brc1ccc([C@H]2C=C[C@H]3CCCN4CC[C@H]2[C@@H]3[C@]42CO2)cc1,12µM*,nt,nt,nt,18µM*
COc1ccc2[nH]c(C(=O)N3CCC(CO)(Cc4cccc(C(F)(F)F)c4)CC3)c(C)c2c1,21µM*,?,-11%,nt,?
COc1ccc(OC)c(S(=O)(=O)NCc2csc(-c3ccccc3)n2)c1,?,?,nt,3%,?
Cc1cc(NC(=O)COc2cccc(Oc3ccccc3)c2)no1,?,39%[0.365 µM],nt,-1%,13µM*
COc1ccc(NC(=O)c2oc3ccccc3c2NC(=O)c2cc(OC)c(OC)c(OC)c2)cc1,12µM*,nt,nt,4%,21µM*
CC1CCN(C(=O)CCc2nnc(-c3ccccc3)o2)CC1,-25%,1%,21%,3%,1%
COc1ccc(-c2nc(CS(=O)CC(=O)NC3CCC(C)CC3)c(C)o2)cc1OC (configuration not stated),-17%,22%,2%,4%,?
Cc1cccc(OCCSc2ncnc3nc[nH]c23)c1,?,-7%,0%,4%,?
CCCCOc1ccc(C(=O)N/C(=C/C=C/c2ccccc2)C(=O)NC)cc1,-19%,-10%,2%,-5%,26µM*
Cc1ccc(NC(=O)COC(=O)CCC2CCCC2)c(Br)c1,-23%,nt,nt,56µM*,-2%
COc1cc(C(O)c2nc(-c3cncnc3)cs2)ccc1F (configuration not stated),-18%,nt,nt,nt,13%
COc1ccc(C(=O)c2ccsc2N)cc1,3%,0%,?,nt,-4%
CCN(CC)S(=O)(=O)c1ccc(Cc2ncc(C(F)(F)F)cc2Cl)s1,21µM*,30%,5%,-7%,?
COc1ccc(CN2CCN(Cc3cccc(F)c3)CC2)cc1OC,-24%,-11%,-6%,nt,-21%
CCOC(=O)c1cc(-c2csc(COc3ccccc3Cl)n2)on1,16µM*,-3%,-10%,5%,21µM*
Cc1cc(=S)cc(C)n1CCCO,14%,-6%,-1%,7%,-4%
SMILES,DT40 TDP1 no CPT,RORg inh,VP16 counter,TDP1 block,DT40 TDP1 CPT
CCOC(=O)[C@H]1[C@H]2COc3ccc(Cl)cc3[C@@H]2N2C(=O)CN(Cc3ccc(Cl)cc3)C(=O)[C@@]12C,16µM*,nt,nt,0%,?
CC1CCN(CCCCOc2ccccc2F)CC1,15µM*,-18%,-12%,nt,?
Cc1ccc(C(C)C)c(OCC(=O)Nn2c(C)nc3ccccc3c2=O)c1,6.5µM*,-7%,-15%,6%,-21%
CC(Oc1ccc(Br)cc1)C(=O)N1CCN(c2ccccn2)CC1 (configuration not stated),?,2%,4%,4%,?
COc1ccc(Cn2c(CO)cnc2SCC(=O)Nc2cccc(NC(C)=O)c2)cc1,8%,7%,-2%,2%,-25%
COCC1CCCCN1C(=O)c1ccc2oc(CCc3ccccc3)nc2c1 (configuration not stated),?,0%,-4%,2%,?
CC(=O)Nc1cccc(-c2nc(-c3ccccc3)no2)c1,?,nt,nt,2%,?
CCC1CN(S(=O)(=O)c2ccc3c(c2)NC(=O)CC(=O)N3)c2cc(Cl)ccc2O1 (configuration not stated),21µM*,?,4%,5%,16µM*
CCOC(=O)N1CCC(N2Cc3cccc(C(=O)Nc4ccc(OC)c(OC)c4)c3C2=O)CC1,?,-4%,4%,2%,18µM*
Cc1c(Cl)cccc1NC(=S)Nc1ccc2[nH]c(=O)[nH]c2c1,-1%,0%,-17%,nt,0%
O=C(CSC1=NCCS1)N1CCN(c2ccc(Cl)cc2)CC1,?,?,1%,1%,?
Cc1ccc(Cn2c3ccccc3c3cnn(CC(=O)N4CCCCCC4)c(=O)c32)cc1,?,nt,nt,2%,?
O=[N+]([O-])c1ccc2[nH]c(O)c(N=NC(=S)NCC3CCCO3)c2c1 (configuration not stated),15µM*,4µM*,?,4%,?
CCc1c(C)sc2c1CCN(C(=O)Nc1cc(Cl)c(OC)cc1OC)C2c1ccccc1 (configuration not stated),26µM*,nt,nt,6%,?
Cc1cc(C)cc(NC(=O)CCc2c(C)nc3c(c2C)c(=O)n(C)c(=O)n3C)c1,16µM*,nt,nt,5%,?
Cc1cc(C(=O)COC(=O)Cc2n[nH]c(=O)c3ccccc23)c(C)n1-c1ccc2c(c1)OCO2,21µM*,-19%,18µM*,5%,18µM*
O=C(Nc1ccncc1)Nc1cccc(Cl)c1Cl,?,-3%,-16%,3%[56.1 µM],23µM*
COc1ccc(-c2csc(C(O)c3ccc(F)c(F)c3)n2)cc1 (configuration not stated),13µM*,nt,nt,nt,18µM*
COc1ccc(CCNC(=O)CSc2ccc3ccccc3c2)cc1OC,?,45%,-5%,5%,?
O=C1C=CC(n2cc(F)c(=O)[nH]c2=O)O1 (configuration not stated),?,nt,nt,nt,18µM*
COc1cccc(C(=O)Nc2cccc(OCc3cc(=O)n4cccc(C)c4n3)c2)c1,-10%,nt,nt,3%,-11%
O=C(NC12CC3CC(CC(C3)C1)C2)c1cc(F)c(F)c(F)c1F,?,33%,3%,nt,?
